PubChem BioAssay
Active and inactive are the calls of the source.

Key:
[1] = target: Albumin (Bos taurus) (UniProt P02769); assay: compounds binding labelled BSA control protein – biochemical, small-molecule microarray, Alexa647 label, 635/667 nm fluorescence, artefact control for SMM control protein annotation, profiling panel (AID 1118); conditions: BSA-A647 binding, fluorescence 635 nm, higher = more signal;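 further: score merges 667 nm emission intensity and signal-to-noise per printed compound spot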
Sequence of Albumin (Bos taurus) (P02769 whole entry, looked up): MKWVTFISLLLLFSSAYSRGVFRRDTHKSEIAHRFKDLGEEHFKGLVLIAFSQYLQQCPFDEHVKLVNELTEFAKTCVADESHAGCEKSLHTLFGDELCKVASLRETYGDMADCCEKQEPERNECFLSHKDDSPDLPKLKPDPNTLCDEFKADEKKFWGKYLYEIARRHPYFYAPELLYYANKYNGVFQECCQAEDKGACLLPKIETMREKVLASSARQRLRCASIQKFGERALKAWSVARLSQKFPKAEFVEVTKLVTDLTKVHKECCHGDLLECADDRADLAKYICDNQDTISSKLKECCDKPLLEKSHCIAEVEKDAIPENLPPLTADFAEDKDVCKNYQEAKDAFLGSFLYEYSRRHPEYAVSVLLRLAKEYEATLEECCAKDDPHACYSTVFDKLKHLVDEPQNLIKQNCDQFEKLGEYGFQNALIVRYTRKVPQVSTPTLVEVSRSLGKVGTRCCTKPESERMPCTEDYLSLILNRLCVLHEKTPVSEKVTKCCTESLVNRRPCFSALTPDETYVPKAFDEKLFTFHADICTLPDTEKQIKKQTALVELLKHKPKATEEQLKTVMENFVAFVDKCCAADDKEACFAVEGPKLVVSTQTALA

[2] = probe aXIP binding to arrayed compounds – biochemical, NeuroSMM set, 635/667 nm fluorescence, primary screen (AID 1119); conditions: small-molecule microarray, higher = more signal, called active from +8 up or from −8 down;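 further: probe is the protein aXip251-270 applied at 1 µg/mL to compound-printed slides; binding of probe to printed compounds measured as 667 nm fluorescence plus signal to noise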
[3] = probe aNOTCH3 binding on compound microarray – biochemical, small-molecule microarray, 635/667 nm fluorescence, primary screen (AID 1120); conditions: higher = more signal;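 further: probe is a biotin-tagged antibody raised against NOTCH3 rather than NOTCH3 protein; score merges spot fluorescence near 667 nm with spot signal to noise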
[4] = probe aNOTCH2 binding on compound microarray – biochemical, small-molecule microarray, 635/667 nm fluorescence, primary screen (AID 1121); conditions: higher = more signal;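 further: score merges feature fluorescence read at 667 nm with its signal to noise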
[5] = target: Carbonic anhydrase 2 (Homo sapiens) (UniProt P00918); assay: compounds binding carbonic anhydrase 2 – biochemical, small-molecule microarray, Alexa647-labelled CAII, profiling panel (AID 1122); conditions: CAII-A647 binding fluorescence, higher = more signal
[6] = COS7 lysate on small-molecule microarray, probe aHis, 635 nm (AID 1123); conditions: COS7 cell lysate, fluorescence, higher = more signal;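 further: z-score combines 667nm fluorescence intensity with signal-to-noise per printed compound spot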
[7] = probe aLAP1 signal on lysate-treated microarray – cell lysate, small-molecule microarray, COS7 lysate, primary screen (AID 1124); conditions: probe aLAP1, fluorescence, higher = more signal;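 further: lysate comes from COS7 cells expressing LAP1 and is applied at 0.3 µg/mL; score merges spot fluorescence near 667 nm with signal-to-noise over triplicate slides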
[8] = test system: Sam68 (KHDRBS1); assay: compounds binding KHDRBS1 protein – biochemical, small-molecule microarray, 635 nm fluorescence, primary screen (AID 1125); conditions: higher = more signal;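 further: score merges 667 nm channel intensity with signal to noise over triplicate slides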
[9] = test system: Chordin-like protein 2 (CHRDL2); assay: compounds binding chordin-like 2 – biochemical, small-molecule microarray, 635 nm fluorescence, primary screen (AID 1126); conditions: fluorescence 635 nm, higher = more signal;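 further: printed compound slides probed with Chrdl2 protein at 4 µg/mL for 1 h at 4 C; score merges 667 nm emission intensity with signal to noise over three replicate slides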
[10] = target: Concanavalin-A (Canavalia ensiformis) (UniProt P02866); assay: compounds binding concanavalin A lectin – biochemical, small-molecule microarray, Alexa647 label, 635 nm, artefact control for SMM control protein annotation, primary screen (AID 1127); conditions: ConA-A647 binding fluorescence, higher = more signal;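 further: z combines 667 nm emission intensity with signal-to-noise across three replicate slides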
Sequence of Concanavalin-A (Canavalia ensiformis) (P02866 whole entry, looked up): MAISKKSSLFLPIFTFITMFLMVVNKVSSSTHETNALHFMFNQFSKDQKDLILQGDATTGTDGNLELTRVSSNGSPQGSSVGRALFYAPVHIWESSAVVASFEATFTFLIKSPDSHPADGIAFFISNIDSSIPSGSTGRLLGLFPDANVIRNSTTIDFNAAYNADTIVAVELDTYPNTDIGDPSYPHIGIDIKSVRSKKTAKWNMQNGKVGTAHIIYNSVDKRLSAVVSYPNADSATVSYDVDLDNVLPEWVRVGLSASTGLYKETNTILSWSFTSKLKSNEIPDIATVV

[11] = compounds binding Alexa647 anti-His antibody – biochemical, small-molecule microarray, 635 nm fluorescence, artefact control for SMM control protein annotation, primary screen (AID 1128); conditions: higher = more signal;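 further: score merges feature fluorescence with signal-to-noise for each printed compound spot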
[12] = test system: Human papillomavirus type 1a E7 protein (residues 1-88); assay: HPV1a E7 small-molecule binders, primary screen, biochemical, small-molecule microarray, residues 1-88, 635 nm (AID 1129); conditions: small-molecule microarray binding, fluorescence 635 nm; higher = more signal
[13] = target: Focal adhesion kinase 1 (Homo sapiens) (UniProt Q05397); assay: PTK2 protein binding on printed compound slides – biochemical, small-molecule microarray, 635/667 nm fluorescence, BSA, DTT, primary screen (AID 1130); conditions: 635 nm fluorescence, higher = more signal;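 further: composite of spot emission at 667 nm and signal to noise over triplicate slides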
Sequence of Focal adhesion kinase 1 (Homo sapiens) (Q05397 whole entry, looked up): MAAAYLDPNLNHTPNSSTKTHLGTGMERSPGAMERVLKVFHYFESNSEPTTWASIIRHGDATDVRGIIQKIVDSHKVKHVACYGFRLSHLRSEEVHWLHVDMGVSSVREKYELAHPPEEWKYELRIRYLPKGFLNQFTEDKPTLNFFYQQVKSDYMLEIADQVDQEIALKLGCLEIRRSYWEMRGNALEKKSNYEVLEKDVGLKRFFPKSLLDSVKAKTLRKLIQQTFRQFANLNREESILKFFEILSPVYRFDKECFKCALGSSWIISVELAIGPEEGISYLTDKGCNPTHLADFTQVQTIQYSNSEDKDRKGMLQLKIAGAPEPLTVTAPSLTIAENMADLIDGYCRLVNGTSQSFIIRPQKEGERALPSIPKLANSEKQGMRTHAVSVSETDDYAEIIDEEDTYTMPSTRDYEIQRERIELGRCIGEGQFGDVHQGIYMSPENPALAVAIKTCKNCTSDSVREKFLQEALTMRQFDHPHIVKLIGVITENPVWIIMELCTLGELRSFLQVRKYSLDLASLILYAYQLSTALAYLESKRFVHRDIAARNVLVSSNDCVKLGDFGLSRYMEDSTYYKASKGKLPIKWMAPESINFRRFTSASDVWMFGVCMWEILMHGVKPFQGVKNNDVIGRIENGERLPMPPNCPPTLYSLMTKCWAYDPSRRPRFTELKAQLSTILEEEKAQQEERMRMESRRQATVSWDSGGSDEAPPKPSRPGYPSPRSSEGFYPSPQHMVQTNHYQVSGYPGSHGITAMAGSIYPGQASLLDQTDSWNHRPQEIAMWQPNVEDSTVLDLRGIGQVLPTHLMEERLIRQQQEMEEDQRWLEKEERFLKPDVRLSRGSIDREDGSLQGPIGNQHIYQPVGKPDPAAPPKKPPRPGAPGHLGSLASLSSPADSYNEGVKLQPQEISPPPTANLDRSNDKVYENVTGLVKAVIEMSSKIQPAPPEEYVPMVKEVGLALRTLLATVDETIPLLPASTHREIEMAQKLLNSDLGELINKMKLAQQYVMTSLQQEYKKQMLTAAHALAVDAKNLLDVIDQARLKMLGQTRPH

[14] = test system: Fibrinogen (Alexa647-labelled); assay: Alexa647-fibrinogen binding to printed small molecules – biochemical, small-molecule microarray, 635/667 nm fluorescence, artefact control for SMM control-protein annotation, profiling panel (AID 1131); conditions: fibrinogen-A647 binding fluorescence, higher = more signal;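 further: z-score merges 667 nm fluorescence with per-spot signal-to-noise over triplicate slides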
[15] = target: Follistatin (Homo sapiens) (UniProt P19883); assay: FST protein binding to printed compounds – biochemical, small-molecule microarray, 635/667 nm fluorescence, primary screen (AID 1132); conditions: 635 nm fluorescence, higher = more signal
Sequence of Follistatin (Homo sapiens) (P19883 whole entry, looked up): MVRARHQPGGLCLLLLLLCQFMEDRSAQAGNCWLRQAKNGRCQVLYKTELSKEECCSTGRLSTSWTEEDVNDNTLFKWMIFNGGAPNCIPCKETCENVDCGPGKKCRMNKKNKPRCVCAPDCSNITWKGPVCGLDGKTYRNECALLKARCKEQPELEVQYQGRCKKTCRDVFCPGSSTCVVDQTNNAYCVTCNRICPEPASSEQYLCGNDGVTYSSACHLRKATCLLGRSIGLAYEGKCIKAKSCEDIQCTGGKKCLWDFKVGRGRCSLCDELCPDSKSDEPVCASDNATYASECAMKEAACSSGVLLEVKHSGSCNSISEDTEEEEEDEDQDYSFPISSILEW

[16] = target: Fibroblast growth factor 2 (Homo sapiens) (UniProt P09038); assay: basic fibroblast growth factor binding to printed compounds – biochemical, small-molecule microarray, 635/667 nm fluorescence, primary screen (AID 1133); conditions: FGF2, fluorescence 635/667, higher = more signal
Sequence of Fibroblast growth factor 2 (Homo sapiens) (P09038 whole entry, looked up): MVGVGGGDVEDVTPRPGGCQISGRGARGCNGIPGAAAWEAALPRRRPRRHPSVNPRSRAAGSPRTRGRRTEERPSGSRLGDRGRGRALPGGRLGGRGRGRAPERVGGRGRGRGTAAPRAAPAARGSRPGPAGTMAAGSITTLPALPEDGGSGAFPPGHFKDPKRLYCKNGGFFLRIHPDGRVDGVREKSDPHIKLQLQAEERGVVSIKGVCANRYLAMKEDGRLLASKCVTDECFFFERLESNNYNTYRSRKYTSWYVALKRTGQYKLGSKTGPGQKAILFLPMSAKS

[17] = JC-1 mitochondrial potential readout, lung cancer cells – cell-based, A549, JC-1 fluorescence, basal, 24 h, 100 nL, profiling panel (AID 1138); conditions: higher = more signal;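 further: A549 lung adenocarcinoma cells under basal conditions with no added stimulus; test concentration not given here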
[18] = test system: Lefty1; assay: Lefty1 protein binding to printed compounds – biochemical, small-molecule microarray, 635/667 nm fluorescence, primary screen (AID 1139); conditions: fluorescence 635/667, higher = more signal
[19] = test system: wheat germ agglutinin (Triticum aestivum), Alexa647-labelled; assay: Alexa647-WGA lectin binding to printed small molecules – biochemical, small-molecule microarray, 635/667 nm fluorescence, artefact control for SMM control-protein annotation, profiling panel (AID 1140); conditions: WGA-A647 binding, 635 nm fluorescence, higher = more signal;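 further: score merges 667 nm feature emission with signal to noise over triplicate slides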
[20] = target: Luciferin 4-monooxygenase (Photinus pyralis) (UniProt P08659); assay: inhibition of purified Photinus pyralis luciferase – biochemical, luminescence, purified enzyme, 2006 set, primary screen (AID 1141); conditions: purified firefly luciferase, SteadyGlo luminescence, 30 min; higher = more signal, called active from +8 up or from −8 down;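 further: cell-free assay with purified firefly luciferase at 100 ng per well in PBS; test concentration not given here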
Sequence of Luciferin 4-monooxygenase (Photinus pyralis) (P08659 whole entry, looked up): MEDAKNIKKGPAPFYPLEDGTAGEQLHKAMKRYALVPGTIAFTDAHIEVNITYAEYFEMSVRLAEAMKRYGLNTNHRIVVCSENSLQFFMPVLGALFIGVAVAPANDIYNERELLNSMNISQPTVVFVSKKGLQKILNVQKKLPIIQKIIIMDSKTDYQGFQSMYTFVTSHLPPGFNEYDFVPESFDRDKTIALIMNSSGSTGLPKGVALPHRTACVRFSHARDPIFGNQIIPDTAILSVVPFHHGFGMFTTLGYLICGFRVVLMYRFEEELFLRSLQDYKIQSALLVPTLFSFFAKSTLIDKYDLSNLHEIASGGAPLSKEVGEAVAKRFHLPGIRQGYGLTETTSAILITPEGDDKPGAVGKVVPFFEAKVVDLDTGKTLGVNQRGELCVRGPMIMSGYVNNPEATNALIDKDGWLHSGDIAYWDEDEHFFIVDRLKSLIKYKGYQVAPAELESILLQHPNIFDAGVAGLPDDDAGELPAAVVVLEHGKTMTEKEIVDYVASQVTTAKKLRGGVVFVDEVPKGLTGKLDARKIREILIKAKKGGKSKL

Structure (SMILES) | composite z-score [1] | composite Z-score [2] | composite z-score [3] | composite z-score [4] | composite z-score [5] | composite z-score [6] | composite z-score [7] | composite z-score [8] | composite z-score [9] | composite z-score [10] | composite z-score [11] | composite z-score [12] | composite z-score [13] | composite z-score [14] | composite z-score [15] | composite z-score [16] | z-score [17] | composite z-score [18] | composite z-score [19] | z-score [20]
O=C1O[C@@H](c2ccccc2)[C@@H](c2ccccc2)N2[C@@H](c3ccccc3OCCO)[C@]3(C(=O)Nc4ccc(C#CC5=CCCCC5)cc43)[C@@H](C(=O)Nc3nc4ccccc4s3)[C@H]12 | 0.778 | 0.243 (inactive) | 0.0715 | -0.0583 | 0.272 | 1.39 | 0.399 | 1.3 | 0.309 | 1.06 | 0.353 | 1.17 | 0.0358 | 0.843 | 1.12 | 0.885 | -2.22 | 0.781 | 0.622 | -0.959 (inactive)
O=C(O)[C@@]1(CCS(=O)(=O)c2ccccc2)COC(c2ccc(OCCCO)cc2)=N1 | -0.344 | 0.714 (inactive) | -0.15 | -0.108 | 0.815 | 1.63 | 0.0237 | -0.39 | -0.724 | -0.0647 | -0.777 | -0.0191 | -0.283 | -1.2 | 0.0153 | -0.23 | -0.487 | -1.34 | -0.0996 | 0.299 (inactive)
CCCC[C@H]1OB(O)C[C@H]2C1=C(COc1ccccc1)C[C@H]1C(=O)N(C)C(=O)[C@H]12 | -0.137 | -0.252 (inactive) | -0.0046 | -0.0596 | -0.0293 | 0.486 | 0.0594 | -0.348 | 0.497 | -0.271 | -0.0391 | 0.0417 | -0.281 | -0.0052 | 1.24 | 0.473 | 0.284 | 0.576 | 0.0686 | -0.718 (inactive)
CC[C@@H]1C=C(C(=O)O)[C@H](c2ccco2)N1S(=O)(=O)c1ccc(C)cc1 | -0.179 | 0.33 (inactive) | -0.128 | -0.108 | 0.689 | 0.059 | 0.591 | 0.125 | 0.209 | -1.29 | 0.2 | -0.522 | 1.32 | -1.13 | 1 | -0.152 | -1.09 | -0.165 | 0.839 | 1.09 (inactive)
O=C1NC(=O)C2C1C=CC(C(O)c1ccccc1)N2Nc1ccc(Cl)cc1Cl (stereo not given) | 0.885 | -0.199 (inactive) | 0.405 | -0.0974 | 0.574 | 3.18 | 1.23 | 1.33 | -0.238 | 1.1 | 1.62 | 1.16 | 0.433 | 0.985 | 1.28 | 0.394 | -0.0329 | 1.4 | 0.763 | -1.44 (inactive)
NCCCCCNC(=O)[C@@H]1C[C@@H]2C(=O)N[C@@H](Cc3ccccc3)C(=O)N2[C@@H]1c1cccc(OCCO)c1 | 0.654 | 0.376 (inactive) | 0.0087 | -0.112 | 0.698 | 1.18 | 0.463 | 0.861 | -0.0335 | 1.05 | 1.63 | -0.074 | 0.123 | 0.968 | 0.574 | 0.635 | -0.505 | 0.325 | 1.12 | -0.435 (inactive)
CC(C)(C)OC(=O)CC[C@]12N=C(c3ccc(OCCCO)cc3)O[C@H]1c1ccccc1N(CCS(=O)(=O)c1ccccc1)C2=O | 0.0963 | 1.02 (inactive) | 0.21 | -0.0241 | 0.422 | 2.48 | 0.53 | 1.3 | 0.765 | 1.14 | 1.99 | 1.24 | 0.895 | 0.957 | 1.17 | 0.596 | 0.95 | 0.5 | 1.08 | -8.32 (active)
C=CCN(Cc1ccccc1)C(=O)C(c1cccs1)N(CCOCCO)C(=O)/C=C\C(=O)O (stereo not given) | -0.462 | 0.131 (inactive) | -0.553 | -0.165 | 0.39 | -0.25 | -0.658 | -0.754 | -3.82 | -1.33 | -0.187 | -0.92 | -0.374 | -2.2 | -2.64 | -2.43 | 0.316 | -2.47 | -0.47 | -3.93 (inactive)
COc1ccc([Si](C)(C)[C@@H]2[C@@H](CC(=O)N3Cc4ccccc4C[C@H]3CO)O[C@]3(C(=O)N(C)c4c(Br)cc(C)cc43)[C@H]2C)cc1 | 0.494 | 0.136 (inactive) | 0.0562 | -0.164 | 0.574 | 0.498 | 0.172 | 1.31 | 1.11 | 1.13 | 0.333 | 1.13 | 0.341 | 0.76 | 1.35 | 1.65 | 0.595 | 1.56 | 1.03 | -0.178 (inactive)
C=C(COC)/C(=C/C[C@H](OC(=O)c1ccncc1)c1ccc(OCCO)cc1)c1cnc2ccccc2c1 | 0.808 | 0.914 (inactive) | 0.227 | -0.0389 | 0.86 | 1.46 | 0.334 | 1.29 | 1.26 | 1.17 | 1.96 | 1.2 | 0.111 | 0.967 | 1.38 | 1.02 | -0.0174 | 1.33 | 1.47 | -1.34 (inactive)
COc1cc2c(cc1O)C=[N+](Cc1cccc(OC(F)(F)F)c1)CC2 | 0.828 | 0.0714 (inactive) | -0.0879 | -0.172 | 0.61 | -0.784 | 0.173 | -0.933 | 0.156 | -0.27 | -0.131 | -0.566 | 0.185 | -0.636 | 0.318 | -0.0744 | 2 | -0.285 | 1.01 | -0.847 (inactive)
